# High-throughput results (PubChem BioAssay)
# L3MBTL1 block – qHTS Assay for the Inhibitors of L3MBTL1; AID 485360, 2010; 230,000 compounds, 0.66% hits; AlphaScreen L3MBTL1–H3K9me1 peptide binding; Potency, µM (top dose mostly 57.1 µM), for inactives: at the top dose activity, negative = inhibition, most hits filed as inhibitors; Lethal(3)malignant brain tumor-like protein 1 (Homo sapiens), Q9Y468; further: on the % scale 0 is the no-effect control and ±100 the full control effect; nearly all actives have a fitted effect of over 60% in size
#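 AlphaScreen assay: L3MBTL1 (50 nM final) was preincubated 30 min at room temperature with biotinylated H3(1-15)K9me1 peptide (75 nM final), then 30 min with library compounds; streptavidin donor and nickel chelate acceptor beads (10 ug/mL final) added, 30 min dark.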
# HP1b chromo inh – HTS for Inhibitors of HP1-beta Chromodomain Interactions with Methylated Histone Tails; AlphaScreen HP1-beta / biotin-H3K9me3 peptide binding; Potency, µM (doses to about 114 µM), for the others: top-dose activity change, negative = inhibition, usual class: inhibitors; 390,000 compounds, 0.56% hits; AID 540317, 2011; further: nearly all actives have a fitted effect of over 70% in size
#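 AlphaScreen: HP1-beta (50 nM) preformed 30 min with biotin-H3(1-18)K9me3 peptide (50 nM) in PBS pH 7.4, 0.01% Tween-20. Compound added for 30 min at RT, then streptavidin donor/nickel chelate acceptor beads (10 ug/mL) for 30 min.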
# JMJD2A Tudor – qHTS Assay for Inhibitors of JMJD2A-Tudor Domain. AlphaScreen JMJD2A-Tudor / H3K4me3 peptide binding. Potency, µM (titrated, usually from 114 µM), without a hit: at the highest dose activity change, negative = inhibition, usual class: inhibitors. 390,000 compounds, 4.4% hits. AID 504339, 2011; further: on the % scale 0 is the no-effect control and ±100 the full control effect; nearly all actives have a fitted effect of over 50% in size
# Target sequence (O75164 whole entry, looked up, the tested form may be a part): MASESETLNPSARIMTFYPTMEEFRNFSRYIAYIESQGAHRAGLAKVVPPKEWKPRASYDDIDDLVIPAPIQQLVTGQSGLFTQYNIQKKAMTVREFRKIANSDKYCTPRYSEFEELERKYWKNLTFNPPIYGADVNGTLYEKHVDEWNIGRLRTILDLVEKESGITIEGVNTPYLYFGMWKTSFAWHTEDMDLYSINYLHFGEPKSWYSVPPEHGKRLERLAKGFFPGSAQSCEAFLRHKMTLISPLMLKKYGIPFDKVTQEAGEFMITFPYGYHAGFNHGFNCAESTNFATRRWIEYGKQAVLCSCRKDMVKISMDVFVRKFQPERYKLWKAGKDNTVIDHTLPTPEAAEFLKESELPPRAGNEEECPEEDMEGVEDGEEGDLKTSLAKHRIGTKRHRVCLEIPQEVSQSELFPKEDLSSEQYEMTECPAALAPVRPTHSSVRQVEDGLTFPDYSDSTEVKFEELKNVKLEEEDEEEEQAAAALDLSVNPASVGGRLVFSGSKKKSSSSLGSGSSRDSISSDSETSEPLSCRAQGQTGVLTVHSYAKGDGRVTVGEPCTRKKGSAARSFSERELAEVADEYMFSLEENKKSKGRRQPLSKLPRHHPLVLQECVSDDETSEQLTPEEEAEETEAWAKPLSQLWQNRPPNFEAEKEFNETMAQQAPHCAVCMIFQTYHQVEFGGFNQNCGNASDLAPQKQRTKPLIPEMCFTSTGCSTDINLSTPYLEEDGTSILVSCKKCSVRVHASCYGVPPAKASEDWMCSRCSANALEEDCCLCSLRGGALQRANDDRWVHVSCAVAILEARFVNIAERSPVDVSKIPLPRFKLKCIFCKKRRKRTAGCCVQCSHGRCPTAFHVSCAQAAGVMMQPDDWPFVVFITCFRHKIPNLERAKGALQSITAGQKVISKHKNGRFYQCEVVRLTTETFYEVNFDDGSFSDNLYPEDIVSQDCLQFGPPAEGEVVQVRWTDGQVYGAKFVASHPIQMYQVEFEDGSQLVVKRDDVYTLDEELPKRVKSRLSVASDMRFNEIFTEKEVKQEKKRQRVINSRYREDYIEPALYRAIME
# Sfp PPTase inh – qHTS Assay for Inhibitors of Bacillus subtilis Sfp phosphopantetheinyl transferase (PPTase). AID 1490, 2009. Potency, µM, inactives show largest response in the series, negative = inhibition, most hits filed as inhibitors. 310,000 compounds, 3.5% hits. Biochemical Sfp PPTase activity, qHTS. 4'-phosphopantetheinyl transferase ffp (Bacillus subtilis), Q9F4F7;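 further: the enzyme is Sfp with the accession as filed and its product quenches rhodamine fluorescence; 0% = enzyme reaction without inhibitor and -100% = no enzyme wells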
#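 Fluorescence-quenching assay with 15 nM Sfp, 5 uM rhodamine-CoA and 12.5 uM BHQ-2-labelled ybbR peptide in pH 7.6 Hepes/MgCl2 buffer. Enzyme was pre-incubated with compound for 15 min at room temperature. Rate was taken from the 30-min fluorescence change (525/598 nm).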
# BAZ2B inh – qHTS Assay for Inhibitors of BAZ2B | Bromodomain adjacent to zinc finger domain protein 2B (Homo sapiens), Q9UIF8 | AlphaScreen BAZ2B-H3K14Ac peptide displacement | Potency, µM (titrated, usually from 114 µM), for inactives: at the top dose activity change, negative = inhibition, hits mostly inhibitors | 360,000 compounds, 4.4% hits | AID 504333, 2011; further: on the % scale 0 is the no-effect control and ±100 the full control effect; nearly all actives have a fitted effect of over 60% in size
#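 Inhibition is scored as reduced AlphaScreen emission. The BAZ2B/b-H3(5-23)K14Ac complex (50 nM each) in PBS pH 7.4, 0.01% Tween-20 meets compound (up to 110 uM) for 30 min at RT before bead addition.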
# G9a block – qHTS Assay for Inhibitors of Histone Lysine Methyltransferase G9a. G9a H3K9 monomethylation, AlphaScreen, 2 h. Potency, µM (top dose mostly 102 µM), for the others: at the top dose activity, negative = inhibition, most hits filed as inhibitors. 350,000 compounds, 8.8% hits. AID 504332, 2011; further: on the % scale 0 is the no-effect control and ±100 the full control effect; nearly all actives have a fitted effect of over 75% in size
#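 Using a bead-based AlphaScreen, monomethylated H3K9 product from 2 h room-temperature reactions (G9a 20 nM, peptide 500 nM, SAM 20 uM) was detected with 0.5 ug/mL rabbit anti-H3K9me1 antibody.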
# Numbers without * were called inactive; ? = inconclusive; . = no result shown; [ ] = dose if it differs, or a comment. Only some compounds are listed: those with a hit (about 12% of all), similar ones and a draw of the others. The call rests on the fitted dose curve; in most records, active means well fitted curve in the direction sought with a large enough effect; inconclusive means small, poorly fitted or top-dose-only effect, or another doubt; inactive means no such curve, though single readings can be large; an effect the other way counts as inactive or inconclusive. Potency means the concentration at half of the fitted maximal effect.
SMILES,L3MBTL1 block,HP1b chromo inh,JMJD2A Tudor,Sfp PPTase inh,BAZ2B inh,G9a block
CCOc1ccccc1C(=O)N1CCc2cc(OC)c(OC)cc2C1COc1ccc(OC)cc1 (stereo not drawn),.,15.9%,?,.,-38.8%,-33.7%[59 µM]
O=C(NNS(=O)(=O)c1ccc([N+](=O)[O-])cc1)c1ccccc1,.,9.4%,?,.,.,.
Nc1nonc1-c1nc2ccccc2n1CC(=O)N/N=C/c1ccc(-c2ccccc2C(=O)O)o1,-86.8%,7.7%,-7.5%[11.4 µM],?,50.1µM*,44.7µM*
Cc1cccc2nc(-c3ccco3)c(Nc3ccc4c(c3)OCO4)n12,.,?,44.7µM*,?,20µM*,35.5µM*
CN(C(=O)CSc1nc2ccccc2n1CC(=O)NCc1ccc(F)cc1)c1ccc(F)cc1,.,15.3%,-14.6%,.,1.0%,-0.9%[59 µM]
Cc1sc2ncnc(SCc3ccc(C(=O)O)cc3)c2c1C,12.9%,48.9%,-7.5%,-5.4%,-15.1%,44.7µM*
Cc1cccc(CCNC(=O)c2sc3nc4n(c(=O)c3c2C)CCCC4)c1,.,85.3%,-1.6%,.,-0.6%,?
Nc1nonc1-c1nc2ccccc2n1Cc1c(Cl)cccc1Cl,.,48.6%,-4.6%,.,0.6%,25.3%[59 µM]
C=CCn1c(=S)[nH]c2sc3c(c2c1=O)CCC3,-23.3%,11.7%,-32.0%,-10.6%,-5.4%,3.16µM*
Cc1ccc(C(=O)Oc2ccc(C(=O)COC(=O)C3CC(=O)N(Cc4ccco4)C3)cc2)cc1 (stereo not drawn),?,-18.0%,?,?,50.1µM*,?
NC(=O)c1cc2ccccc2o/c1=N\NC(=O)c1ccccc1O,.,48.1%,-20.1%,-12.6%,?,31.6µM*
CC(=O)c1ccc(Nc2nc(=O)c3cccnc3s2)cc1,.,19.9%,-11.3%,-23.7%,-3.1%,?
COc1ccccc1/C=C1\SC(=S)N(CCC(=O)NCCCn2ccnc2)C1=O,.,32.4%,-1.0%,2.4%,50.1µM*,?
Cc1cccc(N=c2c([N+](=O)[O-])nn(-c3ccc(Cl)cc3)n2O)c1,.,2.6%,-8.8%,13.8%,10µM*,28.2µM*
C/C(=N\Nc1ccc(S(=O)(=O)Nc2ccc(Cl)cc2)cc1[N+](=O)[O-])c1ccc(N2CCOCC2)cc1,?,?,5.01µM*,11.2%,7.94µM*,8.91µM*
CCOc1ccccc1CNc1ccc(N2CCOCC2)c(C(=O)O)c1,-4.9%,8.4%,-12.8%,8.0%,4.5%,-15.1%
Cc1oc(C)c2c(=O)ccc3c(c12)OC(N)=C(C#N)C3c1ccccc1 (stereo not drawn),-18.7%,-23.1%,-34.7%,-35.1%,?,8.91µM*
C#CCCCCCCCCCCCC(O)CC(O)COC(C)=O (stereo not drawn),.,.,.,-4.6%,.,-15.5%[2.33 µM]
CN1C(=S)SC(N(O)C(=O)Nc2cccc3ccccc23)C1(C)C (stereo not drawn),-7.2%,-6.8%,-23.8%,-17.2%,-4.2%,44.7µM*
COC(=O)c1n[nH]c2ccccc12,2.5%,10.1%,-10.2%,13.9%,3.6%,-4.9%[59 µM]
COc1ccc2c(c1)c1nc3ccccc3nc1n2Cc1ccc(OC(C)C)c(OC)c1,3.7%,77.9%,1.4%,14.1µM*,31.3%,5.5%
Cn1c(SCn2nnc3ccccc3c2=O)nc2ccccc2c1=O,5.9%,.,.,4.4%,-6.8%,50.1µM*
O=C1C2=C(Nc3ccccc3SC2c2c(F)cccc2Cl)c2ccccc21 (stereo not drawn),.,?,12.6µM*,.,.,?
CCN(CC)C(=O)c1ccc(/C=C/c2c[nH]c3ccccc23)[n+](C)c1,-0.2%,19.4%,?,-17.0%,-8.9%,3.16µM*
Cn1c(=O)c2c(nc(NCCCO)n2Cc2cccc(C(F)(F)F)c2)n(C)c1=O,3.9%,17.9%,-28.7%,5.4%,10.0%,34.0%[12.7 µM]
SMILES,L3MBTL1 block,HP1b chromo inh,JMJD2A Tudor,Sfp PPTase inh,BAZ2B inh,G9a block
Cc1ccc(S(=O)(=O)Nc2nnc(CC(C)(C)C)s2)cc1,1.4%,-5.1%,-20.7%,79.4µM*,-21.3%,35.5µM*
O=C(NNC(=S)Nc1ccc(Br)cc1)c1ccc(N2CCOCC2)c([N+](=O)[O-])c1,-15.5%,?,?,-0.8%,-25.5%,11.2µM*
CCc1c(C)sc(NC(=O)CSc2nc3c(c(C(F)(F)F)n2)CCc2ccccc2-3)c1C#N,11.0%,-3.6%,-13.5%,44.7µM*,-0.8%,?
N#Cc1c(NCCCO)nc(-c2ccco2)c2c1CCCC2,.,25.4%,15.2%,39.8µM*,6.0%,3.16µM*
C=CCSc1nnc(-c2sc(-c3ccccc3)nc2C)n1C,3.1%,42.4%,8.4%,12.7%,-0.8%,12.8%[59 µM]
Fc1ccc(-c2nn(-c3ccc(Cl)cc3)c3c2cnc2ccc(F)cc23)cc1,.,23.1%,10.3%,.,0.8%,-1.8%[12.7 µM]
CS(=O)(=O)N1CCN(C2Cc3ccccc3C2)CC1,.,6.3%,-3.1%,-0.2%,-3.6%,-1.8%
CCc1ccc(-c2cn(C3CCCCC3)c(=S)[nH]2)cc1,.,?,28.2µM*,10.6%,17.8µM*,?
NC(=O)Cc1nc2scc(-c3ccccc3)c2c(=O)[nH]1,-5.0%,-6.0%,-10.5%,79.4µM*,-18.6%,14.1µM*
CCC(C)n1c(OC)nc2c1c(=O)n(C)c(=O)n2C (stereo not drawn),3.0%,-14.0%,11.2µM*,20.8%,-2.8%,-15.1%
COc1ccc(-c2csc(N3CCN(C(=O)c4ccco4)CC3)n2)cc1,-16.9%,?,?,-10.7%,?,44.7µM*
CCOc1ccc(N2C(=O)CC(SCCN)C2=O)cc1 (stereo not drawn),3.9%,23.2%,-28.8%,?,-32.0%,17.8µM*
CSc1n[nH]c(/N=C/c2oc(O)c3ccccc23)n1,.,52.7%,-16.7%,-4.6%,?,20µM*
COc1ccc(CCNC(=O)CCS(=O)(=O)c2cc(Br)cc3c2N(C(C)=O)CC3)cc1OC,.,8.1%,-12.3%,.,1.0%,13.0%[59 µM]
